An excerpt weighted towards active compounds, which were near 19% of everything screened.
TDP1 cell CPT: qHTS for Inhibitors of human tyrosyl-DNA phosphodiesterase 1 (TDP1): qHTS in cells in presence of CPT. chicken DT40 Tdp1-/-;hTDP1 cells + 20 nM CPT, ATP luminescence, 48 h. Potency, µM (series often up to 46.2 µM), inactives show at the top dose activity change, negative = growth inhibition, usual class: inhibitors. hit rate 12% among 420,000. AID 686979, 2013; further: nearly all actives have a fitted effect of over 55% in size
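Chicken DT40 Tdp1-/- cells complemented with human TDP1, 400 cells/well, exposed to compounds plus 20 nM camptothecin for at least 48 h at 37 C; viability read as ATP content by CellTiter-Glo luminescence.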
TDP1 cell noCPT: qHTS for Inhibitors of human tyrosyl-DNA phosphodiesterase 1 (TDP1): qHTS in cells in absence of CPT; AID 686978, 2013; DT40 Tdp1-/- hTDP1 cells, no CPT, ATP luminescence, 48 h; Potency, µM (titrated, usually from 46.2 µM), for inactives: at the top dose activity change, negative = growth inhibition, usual class: inhibitors; hit rate 15% among 420,000; further: nearly all actives have a fitted effect of over 55% in size
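No-CPT arm: Tdp1-/-;hTDP1 DT40 cells (400/well) plus compounds, incubated ≥48 hr at 37 °C. Readout CellTiter-Glo luminescence.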
KB-3-1 cytotox: qHTS assay for MDR1-selective chemotherapeutics: Primary screen using the parental adenocarcinoma cell KB-3-1; KB-3-1 viability, CellTiter-Glo ATP luminescence, 72 h; Potency, µM (highest dose often 46.1 µM), hits mostly cytotoxic; hit rate 1.4% among 400,000; further: nearly all actives have a fitted effect of over 60% in size
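KB-3-1 parental drug-naive adenocarcinoma cells in DMEM/10% FBS, incubated 72 h at 37 C with pin-transferred compounds across a concentration series. Viability by CellTiter-Glo luminescence; concentration-response curves fitted after normalization.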
HT1080 IDH1KD tx: qHTS for induction of synthetic lethality in tumor cells producing 2HG: qHTS for the HT-1080-IDH1KD cell line; HT-1080 IDH1 knockdown viability, ATP luminescence, 48 h; Potency, µM (top dose mostly 46.1 µM), without a hit: at the highest dose activity, negative = toxicity, most hits filed as cytotoxic; hit rate 2% among 360,000; AID 686971, 2013;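 further: 0% = DMSO wells and -100% = cell-free medium wells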
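Using the IDH1-knockdown HT-1080 line run in the same batch and compound series as the NT line, viability after 48 h at 37 °C was determined by CellTiter-Glo luminescence and expressed as % activity.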
HT1080NT lethal: qHTS for induction of synthetic lethality in tumor cells producing 2HG: qHTS for the HT-1080-NT fibrosarcoma cell line. Potency, µM (titrated, usually from 46.1 µM), inactives show at the top dose activity, negative = less viability, actives largely listed as cytotoxic. HT-1080-NT fibrosarcoma viability, CellTiter-Glo ATP luminescence, 48 h. hit rate 1.6% among 360,000;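 further: NT is the 2HG producing partner of a matched IDH1 knockdown line; 0% = DMSO-treated cells and -100% = media-only wells without cells; nearly all actives have a fitted effect of over 55% in size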
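Toxicity toward the 2HG-producing NT line was scored as %Activity, normalised to DMSO and no-cell wells, from CellTiter-Glo luminescence after 48 hours' treatment.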
KB-V1 cytotox: qHTS assay for MDR1-selective chemotherapeutics: Primary screen using the drug-selected MDR subline cells KB-V1; KB-V1 MDR cells viability, CellTiter-Glo, 72 h; Potency, µM (series often up to 46.1 µM), hits mostly cytotoxic; hit rate 3.4% among 400,000; further: nearly all actives have a fitted effect of over 60% in size
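Potencies derive from concentration-effect curves fitted to normalized luminescence (CellTiter-Glo) of KB-V1 cells treated for 72 h at 37 degrees C in phenol-red-free DMEM containing 10% FBS.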
Starred values were filed as active, the others as inactive; i = inactive; ? = inconclusive; nt = not tested or not shown; ! = not confirmed by another sample. The call rests on the fitted dose curve; in most records, active means well fitted curve in the direction sought with a large enough effect; inconclusive means small, poorly fitted or top-dose-only effect, or another doubt; inactive means no such curve, though single readings can be large; an effect the other way counts as inactive or inconclusive. Unless noted, on the % scale 0 is the no-effect control and ±100 the full control effect; potency means the concentration at half of the fitted maximal effect.

SMILES	TDP1 cell CPT	TDP1 cell noCPT	KB-3-1 cytotox	HT1080 IDH1KD tx	HT1080NT lethal	KB-V1 cytotox
CN(CC(=O)Nc1ccccc1-c1ccccc1)C1CCCCC1	23µM*	?	?	-30%	?	?
CCc1ccc(NC(=O)c2ccc(F)c(S(=O)(=O)N3CCc4ccccc4C3)c2)cc1	?	21µM*	nt	nt	nt	nt
COC(=O)C1=C(c2ccc(F)cc2OCc2ccccc2)C[C@@H]2CC[C@H]1N2C(=O)NC1CC1	16µM*	?	i	-1%	15%	i
COc1ccc(-c2nn(CCC#N)cc2C(=O)Nc2ccccc2Br)cc1[N+](=O)[O-]	-30%	?	i	-18%	?	i
COC(=O)C1=C(c2ccc(F)cc2OCc2ccccc2)C[C@@H]2CC[C@H]1N2C(=O)N1CCCC1	6.5µM*	5.8µM*	i	-6%	-10%	i
Oc1ccc2c3c1O[C@H]1c4[nH]c5c(c4C[C@@]4(O)[C@@H](C2)N(CC2CC2)CC[C@]314)C[C@]1(O)[C@H]2Cc3ccc(O)c4c3[C@@]1(CCN2CC1CC1)[C@@H]5O4	-5%	-4%	nt	nt	nt	nt
CCC(=NCc1cccnc1)c1c(O)n(Cc2ccccc2)c(=O)[nH]c1=O	-11%	-29%	i	-15%	-1%	i
N#Cc1cc2c(nc1SCC(=O)Nc1ccc(C(F)(F)F)cc1)C1CCN2CC1	13µM*	23µM*	nt	nt	nt	nt
O=P(OC1CCCCC1)(OC1CCCCC1)C(O)c1ccc(Cl)cc1Cl (stereo unspecified)	16µM*	21µM*	i	15%	0%	i
COc1cc2c(c(OC)c1OC)-c1ccc(OC)c(=O)cc1[C@@H](NC(C)=O)CC2	0.016µM*	0.19µM*!	0.073µM*	?	?	7.3µM*
Cc1cccc(C(O)(C(=O)O)c2ccccc2)c1 (stereo unspecified)	-3%	0%	i	21%	6%	i
CCN(CC)C(C)C(=O)c1ccccc1 (stereo unspecified)	1%	4%	nt	nt	nt	nt
CN(C)C(=O)Oc1ccc([N+](=O)[O-])cc1	11%	13%	?	-7%	5%	i
CSCCC(c1nnnn1-c1ccc2c(c1)OCCO2)N1CCC2(CC1)C(=O)NCN2c1ccccc1 (stereo unspecified)	?	?	i	?	-25%	i
CCOC(=O)[C@@]1(C#N)C(c2ccc(Cl)c(Cl)c2)[C@H](C(N)=O)N2C=C(C(C)=O)C=C[C@H]21 (stereo partly specified)	?	?	i	8%	0%	i
C=C1C(C)C2C(Cc3ccccc3)NC(=O)C23OC(=O)/C=C/C(O)CCCC(C)C/C=C/C3C1O (stereo unspecified)	1.5µM*	2.1µM*	?	8.2µM*	?	?
Cc1ccc(-n2c(C)nc3ccccc3c2=O)c(C)c1	?	16µM*	i	0%	5%	i
Cc1ccccc1C1CC(=O)Nc2ccc3ccccc3c21 (stereo unspecified)	12µM*	12µM*	?	nt	nt	?
COc1nc2ccccc2nc1N1CCN(C)CC1	2%	1%	i	6%	0%	i
CCCCNc1ccncc1S(=O)(=O)NC(=O)NC(C)C	18%	0%	i	7%	16%	i
COc1ccccc1CNCC(=O)Nc1cc(S(=O)(=O)N2CCCCC2)ccc1C	?	?	i	0%	-3%	i
CCN1C(=O)/C(=C/c2ccc(N(CC)CC)cc2OC)C(=O)NC1=S	?	-17%	i	-1%	-1%	i
COc1ccc(S(=O)(=O)N2CCN(C(=O)c3ccc(COc4ccccc4)o3)CC2)cc1	?	?	?	-14%	-17%	?
C[C@]12CCC(=O)CC1CCC1C2CC[C@]2(C)C(OC(=O)CCC(=O)O)CCC12 (stereo partly specified)	17%	-29%	i	6%	9%	i
CCC(=NC(C)c1ccccc1)c1c(O)n(C)c(=O)n(C)c1=O (stereo unspecified)	21µM*	7.3µM*	?	-26%	-19%	2.6µM*
SMILES	TDP1 cell CPT	TDP1 cell noCPT	KB-3-1 cytotox	HT1080 IDH1KD tx	HT1080NT lethal	KB-V1 cytotox
Cc1ccc(-c2nc(S(=O)(=O)c3ccccc3)c(SCC(=O)NC3CCCCC3)o2)cc1	13µM*	?	i	nt	nt	i
NCC(=O)c1ccc(Cl)c(Cl)c1	?	?	?	nt	nt	i
CCCCOP(=O)(c1ccc(N(C)C)cc1)C(Nc1ccccc1)c1ccccc1 (stereo unspecified)	15µM*	21µM*	?	-18%	-10%	3.7µM*
CN1C2CCC1C(C(=O)O)C(O)C2 (stereo unspecified)	-22%	-11%	i	11%	7%	i
CCc1cc2c(s1)-n1c(C)nnc1CN=C2c1ccccc1Cl	?	-19%	nt	nt	nt	nt
COc1ccc2c(c1)CC[C@@H]1[C@@H]2CC[C@]2(C)[C@@H](NCCCCCCN3C(=O)C=CC3=O)CC[C@@H]12	?	22µM*	nt	nt	nt	nt
Cc1ccccc1-c1nc(CS(=O)CC(=O)N2CCC3(CC2)OCCO3)c(C)o1 (stereo unspecified)	-1%	-1%	i	16%	1%	13µM*
Cc1ccc(S(=O)(=O)NC(=O)NC2CCCC2)cc1	5%	-1%	nt	nt	nt	nt
Cc1cc(NC(=O)CCl)nn1C	23µM*	15µM*	13µM*	?	?	21µM*
CNCCc1ccc(O)c(O)c1	8.2µM*	5.2µM*	i	?	?	i
Cc1ccc([C@H]2C[C@@H](n3cc(C4CC4)nn3)[C@H](O)CN2Cc2cccs2)cc1	-29%	-21%	?	-5%	-6%	i
O=C1CN(O)C(c2ccccc2)=c2cc(Cl)ccc2=N1	-22%	-1%	i	-1%	7%	i
CCc1nc2ccccc2c(=O)n1-c1ccc2ccccc2c1	?	?	?	-19%	-6%	i

Screening data: PubChem BioAssay, National Center for Advancing Translational Sciences (NCATS)
